{"source": "the supplement of paper PMC6555819", "data": [{"system": "RARb homodimer (NR concentration 270 nM)", "assay": "PBM binding z-score (relative to random genomic background probes); higher = stronger binding; sequences stand for … in GC…GCGATTGACAGCGTAGAATGAAGG", "in_short": "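Ligand-free nuclear receptor dimers were bound for 1 h to custom Agilent 4×180K protein-binding microarrays. Detection used antibodies against each partner (one per run). Binding z-scores rest on regression-normalized fluorescence, with random background probes as the reference.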", "values": [{"sequence": "TGTCAAAGTTCAAAGGTAAAGTAAGTATCCACAC", "PBM binding z-score": 3.74}, {"sequence": "CGAACTAGCTCAGAACAGGACAGTGAAGGATGAT", "PBM binding z-score": -0.0575}, {"sequence": "GATACAGGGTCAGCTAGAGGCAAGAGTATGGAAA", "PBM binding z-score": 2.77}, {"sequence": "GGAACGAGGGCATTCGAGTTAATAGCATGGCGAT", "PBM binding z-score": 0.504}, {"sequence": "TGTGCTAGGTCAACGATGGTCAGCTAATCTGCTA", "PBM binding z-score": 3.4}, {"sequence": "ATACCAAGGTGATCGTGAGGTGGTTGATACTAAC", "PBM binding z-score": 0.533}, {"sequence": "CCTTACGGGTCACGAGGTTATAACACGACGAGCG", "PBM binding z-score": 3.99}, {"sequence": "CCTAGCAGGCCAATCTCGGTCACTCAAGGCTTGA", "PBM binding z-score": 1.46}, {"sequence": "ACTAGCACGCCAAGTTTGGGTCACTCAAACAAAG", "PBM binding z-score": 1.5}, {"sequence": "TCATAAAGGTAAATGCTAGGTGAAAGTCCGATCT", "PBM binding z-score": 0.719}, {"sequence": "CGAACGAGGGCATGAGTAGATAGCAAATGCCGAT", "PBM binding z-score": 0.586}, {"sequence": "TCCTATAGGTAAACAGGTGAAAGTCCGTAAGTTA", "PBM binding z-score": 0.829}, {"sequence": "CCTATTAGTTGACCATAAGGGCAACGGAAGCTCG", "PBM binding z-score": 1.92}, {"sequence": "TAGCCTACGTCATGGGCCAGTATACCACGCGAAC", "PBM binding z-score": -0.00941}, {"sequence": "TCTGCTAGGTCAACTATGGTCAGCTAATCTGCTA", "PBM binding z-score": 3.57}, {"sequence": "TCTTGTAGATCACTAGAGGTTAAGAAAGTGCGCT", "PBM binding z-score": 1.33}, {"sequence": "TCTAGTTGGTCAAAGGTCACAGACTCGAAATGCG", "PBM binding z-score": 5.18}, {"sequence": "CGACCTAGGTCAGAACAGGACAGTGAAGGATGAT", "PBM binding z-score": 2.62}, {"sequence": "CCGGCTGGGGCATAAGGTTACCATAAGCCAGCCC", "PBM binding z-score": 1.62}, {"sequence": "CCTACTGGGCCAAAGGTTATTGATTCCAATGCTC", "PBM binding z-score": 1.57}, {"sequence": "TAGCCTAGGTCATTCTGGGGCCAGTATAGAAAGC", "PBM binding z-score": 2.94}, {"sequence": "GCGAATGGGGCATCAGCAGGTTACCATAACTTAA", "PBM binding z-score": 0.462}]}]}
